APOBEC3A inh – human APOBEC3A DNA deaminase inhibition; recombinant A3A, FAM/TAMRA ssDNA deamination fluorescence; inhibition, % at 20 µM; 0.41% of 330,000 active;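 active = at least 40% inhibition at 20 µM here, with at most 30% in a related deaminase screen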;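 note: plate controls were A3A with DMSO for no effect and wells lacking A3A enzyme for full effect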
Target sequence (P31941 whole entry, looked up): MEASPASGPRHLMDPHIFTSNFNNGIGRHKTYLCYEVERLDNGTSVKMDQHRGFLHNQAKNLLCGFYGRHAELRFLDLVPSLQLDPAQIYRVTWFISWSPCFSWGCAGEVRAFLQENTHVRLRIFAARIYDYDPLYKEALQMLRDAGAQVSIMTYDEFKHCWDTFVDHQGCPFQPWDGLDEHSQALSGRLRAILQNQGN
aDG glyco up – alpha-DG glycosylation activation; Pro5-aDG cells, alpha-DG glycosylation AlphaScreen (IIH6); 0% Pro5, 100% B10-LARGE cell signal; activation, % at 10 µM; AID 624168; 0.22% of 360,000 active;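 active = activation of at least 8% versus controls, or a plate z-score of at least 8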;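 note: Pro5 are CHO cells carrying HIG-tagged alpha-DG that lacks glycosylation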
ALR H2O2 inh – inhibitors of human sulfhydryl oxidase ALR; AID 485317; inhibition, % (test concentration not listed); purified ALR, DTT oxidation, H2O2 HRP-luminol luminescence; 3.8% of 290,000 active; P55789;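 active = mean replicate inhibition above about 79%, with every replicate also reaching it, limit read from the data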
Target sequence (P55789 whole entry, looked up): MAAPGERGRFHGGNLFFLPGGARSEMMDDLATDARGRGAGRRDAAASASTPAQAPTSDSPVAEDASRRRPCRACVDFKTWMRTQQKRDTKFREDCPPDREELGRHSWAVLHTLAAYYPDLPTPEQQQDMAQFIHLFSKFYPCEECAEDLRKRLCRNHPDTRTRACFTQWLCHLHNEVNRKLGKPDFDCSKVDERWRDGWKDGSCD
rCAG binder – r(CAG) repeat RNA binding. TO-PRO-1 dye displacement fluorescence. inhibition, % at 3 µM. 1.3% of 370,000 active;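 active = inhibition above the plate cutoff, the mean of all test compounds on that plate plus 3 SD, cut at about 35% in these data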;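 note: 0% = DMSO alone and 100% = 100 µM mitoxantrone as full dye displacement; higher means more dye released from RNA so lower well fluorescence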
A3G deaminase – blocks human APOBEC3G single-stranded DNA deamination; 0.28% of 330,000 active; inhibition, % at 20 µM; recombinant A3G, ssDNA deamination FAM/TAMRA fluorescence; Q9HC16;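 active = inhibition of at least 40% at 20 µM, with no more than 30% in the related APOBEC3A deaminase screen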;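 note: plate controls were DMSO wells with A3G for no effect and wells lacking A3G enzyme for full effect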
PHOSPHO1 block – PHOSPHO1 (human) inhibition | inhibition, % at 13.3 µM | Q8TCT1 | 1.1% of 290,000 active | recombinant PHOSPHO1, absorbance phosphatase assay; in the data active = inhibition above about 60%
* = called active by the depositor; ? = inconclusive; . = not tested or not shown. The list is not random: actives were taken first. Their share in the collection is about 5.4%.

SMILES	APOBEC3A inh	aDG glyco up	ALR H2O2 inh	rCAG binder	A3G deaminase	PHOSPHO1 block
CCNC(=O)N1CCN(c2ccc(N3CCN(Cc4ccccc4)[C@H](C)C3)c(C)c2)[C@H](C)C1	.	.	.	2	.	.
CC1(C(=O)CSc2nc3ccccc3s2)CCC(=O)O1 (configuration not stated)	-5	0	99*	5	6	-32
CC(C)(C)S(=O)(=O)N1C[C@@H]2CC(=O)C=C2[C@H]1CCO	.	.	.	2	.	.
CCC(=O)N1CCN=C1SCc1cccc(C(F)(F)F)c1	-5	0	99*	-4	-5	-31
COc1ccc(N2CCN(C(CNC(C)=O)c3ccc4c(c3)OCO4)CC2)cc1 (configuration not stated)	-5	0	88*	-6	-3	10
CCOC(=O)Nc1cccc(C(=O)O)c1	-2	0	-10	2	-6	-3
O=C1CC(Nc2ccc(N3CCOCC3)cc2)C(=O)N1c1ccccc1F (configuration not stated)	-6	0	99*	16	-9	-2
CC(C)[C@H](NC(=O)CC1CCCC1)C(=O)N1CCC[C@H]1C(=O)NCCc1ccccc1Cl	.	.	.	-3	.	.
CCn1c(=O)n(CC(=O)N2CCN(C(C)=O)CC2)c(=O)c2ccccc21	.	.	.	0	.	.
CCN(CC)c1ccc(/C=N/N=C(N)N)c(O)c1	-4	0	76*	11	-8	56
CC(=O)c1ccc(NC(=S)NNC(=O)c2ccccc2[N+](=O)[O-])cc1	1	0	93*	7	-5	-8
O=C(Cc1ccc(S(=O)(=O)N2CCOCC2)s1)NC1CCCCC1	24	1	-12	17	0	.
O=C(Nc1ccc(Cl)cc1Cl)c1ccc(-c2ccccc2)cc1	-2	0	-6	0	-5	7
Cc1cc(C(=O)CSc2nnc(-c3cccnc3)n2-c2ccccc2)c(C)n1CC1CCCO1 (configuration not stated)	-4	0	-88	-6	-6	74*
CCCCNC(=O)COC(=O)c1c2c(nc3ccccc13)/C(=C/c1cccs1)CC2	.	1	-21	19	.	-6
O=C1c2ccccc2CSc2c(O)cccc21	2	0	80*	3	8	.
CCc1c(O)nc(SCC(=O)Nc2ccc3c(c2)CCC3)[nH]c1=O	-2	0	100*	3	-5	15
COc1cc(OC)c(NC(=O)CN(C)S(=O)(=O)c2ccc3[nH]c(=O)oc3c2)cc1Cl	2	0	-15	33	1	22
CCN1C(=O)/C(=C\c2ccc(-c3cccc(C(=O)OC)c3)o2)SC1=Nc1ccc(C(=O)O)cc1	2	.	2	0	-4	29
O=C(Nc1ccc(F)cc1)OCc1cn(Cc2ccc(F)cc2)nn1	.	.	.	0	.	.
CCN(c1ccccc1)S(=O)(=O)c1cc(NC(=O)C2CC2)ccc1Cl	-1	0	.	3	-7	.
Cc1[nH]c2ccc(C(=O)N3CCCC3)cc2c1C	2	0	90*	0	5	-6
CCOC(=O)C1(C(=O)OCC)Cc2c([nH]c3ccccc23)[C@]2(N1)C(=O)N(C)c1ccc(Br)cc12	.	.	.	3	.	.
CCCOc1ccc(C(=O)NC(=S)Nc2nc3ccccc3s2)cc1	-1	0	-2	-2	-1	85*
Cc1onc(-c2ccccc2)c1C(=O)NC(=S)NNC(=O)c1ccc(O)cc1O	2	0	92*	27	-4	14
SMILES	APOBEC3A inh	aDG glyco up	ALR H2O2 inh	rCAG binder	A3G deaminase	PHOSPHO1 block
CC(=O)Nc1cccc(C(=O)/C=C/c2ccc(N(C)C)cc2)c1	-34	0	99*	-33	-63	7
Cc1ccc(Nc2cc(C)c3c(O)cccc3n2)cc1C	0	0	35	18	-2	13
Oc1ccc(Nc2nc(-c3ccccc3)nc3ccccc23)cc1	-4	0	98*	.	-7	-2
CCN(CC)c1ccc(/C=N/N2CCOCC2)c(O)c1	-2	0	?	-3	-8	4
O=C(NNc1nc2c(F)cccc2s1)C1=COCCO1	4	0	100*	9	-6	27
Cc1ccc2nc(-c3ccccc3)c(Cc3ccccc3C(F)(F)F)n2c1	.	0	.	24	.	.
